# Bioassay records (PubChem BioAssay)
# Hits are enriched below; roughly 4% of the tested compounds scored in any of these assays.
# D1 PAM = enhances dopamine response at the human D1 receptor; potentiation, % at 10 µM; 0.036% of 360,000 active; HEK293 TREx D1 cells, calcium flux, dopamine EC20 potentiation; P21728; in the data active = potentiation above about 30%; note: 0% is about no effect
# D1 antagonist = human D1 dopamine receptor antagonism; P21728; HEK293 TREx D1 cells, calcium flux, dopamine EC80; active compounds read low; activity change, negative = inhibition, % at 10 µM; 3.2% of 360,000 active; in the data active = activity change below about -30%; note: % is set by controls: 0 for no effect and ±100 for the full control effect
#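 Inducible Hek293 Trex D1 cells (tetracycline, overnight, 30 C). Calcium dye 30–90 min RT. Antagonist mode: EC80 dopamine added after 180 s compound read.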
# GRP78 ERSR act = inducers of ER stress response in human glioma cells; U87-MG GRP78 promoter luciferase reporter, 16 h; Potency, µM, for the others: at the highest dose activation, hits mostly activators; 0.02% of 420,000 active; active = well fitted activation curve with a large enough effect; note: potency is the fitted concentration of half-maximal effect; series mostly up to about 76 µM; % of control where 0% means no effect; nearly all actives have a fitted effect of over 35% in size
#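 ERSR induction read as luciferase luminescence (Bright-Glo, 10 min at room temperature) in stably transfected human U87-MG glioma cells exposed to compounds for 16 h, using GRP78 as sensor.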
# TRHR agonist = agonists of human TRH receptor; P34981; TRHR cells, calcium flux fluo-8, FDSS agonist mode; activation, % at 2 µM; 0.18% of 360,000 active; note: 0% is about no effect
# Target sequence (P34981 whole entry, looked up): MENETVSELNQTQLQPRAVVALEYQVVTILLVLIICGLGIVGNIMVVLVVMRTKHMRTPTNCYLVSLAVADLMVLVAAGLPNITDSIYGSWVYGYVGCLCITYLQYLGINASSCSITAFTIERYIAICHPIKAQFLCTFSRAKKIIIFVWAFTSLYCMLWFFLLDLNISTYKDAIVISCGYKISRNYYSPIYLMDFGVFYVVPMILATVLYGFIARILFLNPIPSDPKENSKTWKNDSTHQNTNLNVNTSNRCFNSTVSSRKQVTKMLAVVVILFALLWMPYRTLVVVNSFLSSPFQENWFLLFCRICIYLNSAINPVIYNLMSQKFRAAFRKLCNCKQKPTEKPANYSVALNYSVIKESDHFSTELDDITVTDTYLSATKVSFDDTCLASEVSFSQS
#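 Agonist-mode FDSS calcium read (Ex 480/Em 530, 1 s cycles) in 1536-well TRHR cells with fluo-8 dye, after 10-cycle baseline and 23 nL compound addition; TRH at EC20 (10 nM final) added afterwards for the enhancer phase.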
# D1 ag = activates the human D1 dopamine receptor; HEK293 T-REx D1 cells, calcium flux, agonist mode; 1% of 360,000 active; activation, % at 2 µM; note: 0% is about no effect
#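 Agonism was scored from calcium flux recorded over 180 s (1 read/s) after pintool compound addition, following a 10-cycle baseline. Cells were inducible force-coupled HEK293 TREx D1, plated overnight at 30 C and loaded with no-wash calcium dye.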
# TRHR PAM = allosteric enhancers of human TRH receptor. P34981. TRHR cells, fluo-8 calcium fluorescence, EC20 TRH enhancement. enhancement, % at 2 µM. 0.66% of 360,000 active; in the data active = enhancement above about 30%; note: 0% is about no effect
#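 TRHR-expressing cells loaded with fluo-8 calcium dye were read kinetically (ex 480/em 530) during compound addition, then stimulated with an EC20 of TRH (10 nM final). Enhancement of the Gq-mediated intracellular calcium response was scored.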
# Starred values were filed as active, the others as inactive; ? = inconclusive; . = no result shown. Cut-off read from the data, not from the text of the source, unless noted: active = activation above about 30%; inactive = the rest.
SMILES,D1 PAM,D1 antagonist,GRP78 ERSR act,TRHR agonist,D1 ag,TRHR PAM
Cc1ccc(NC(=O)Cc2coc3c(C)c(C)ccc23)cc1Cl,1,0,-9%,1,9,0
Nc1nnc(SCC(=O)NC2CCCCCCC2)s1,-2,16,2%,0,1,-1
C=CCN1CCN(C(c2cccc(OC)c2OC)c2nnnn2CCC(C)C)CC1 (configuration not stated),-3,3,-7%,-4,4,0
Cn1c(C(=O)O)c(CC(=O)Nc2ccc(F)cc2F)c2ccccc21,-1,-50*,0%,1,0,-2
CS(=O)(=O)N(CC(=O)N1CCCCC1)c1sc2c(c1C#N)CCCC2,-11,-21,-3%,0,2,4
Cc1cc2nc3s/c(=C/c4ccc(-c5ccccc5C(=O)O)o4)c(=O)n3c2cc1C,-2,-38*,2%,77*,142*,-1
CN(C)CCCNC(=O)c1cc(C(=O)c2ccccc2F)c[nH]1,-2,-4,-5%,2,1,6
CN1/C(=C\C=C2/C(=O)Oc3ccccc3C2=O)C(C)(C)c2ccccc21,20,89,-1%,217*,545*,-30
Cc1c(C(=O)N2CCCCC2)c(S(=O)(=O)NCc2ccccc2Cl)c(C)n1C,-2,-7,-4%,0,1,1
CCN(/C=N/c1sc2c(c1C#N)CC(C)(C)NC2(C)C)CC,-4,-13,-1%,0,-1,3
O=C(CCC1CCCN(C(=O)c2ccc3c(c2)OCO3)C1)NCc1ccc(F)c(F)c1 (configuration not stated),-4,-30*,4%,-1,1,-3
COc1cccc(C(=O)Nc2ccc3nc(SCC(=O)N4CCc5ccccc54)sc3c2)c1,-2,-38*,1%,1,8,-3
COc1cc(Nc2nc3c(S(=O)(=O)c4cccc(Cl)c4)nnn3c3ccsc23)cc(OC)c1,-2,-1,-2%,0,0,0
O=C(Nc1nc2ccc(Cl)cc2s1)c1cc(=O)c2ccccc2o1,1,-16,-2%,1,8,10
COc1cccc(-c2csc(N3CCN(C(=S)Nc4ccccc4C)CC3)n2)c1,-3,-33*,-4%,0,1,1
Fc1ccc(-c2ccc(CNCCSc3nnnn3-c3ccccc3)o2)cc1,2,7,?,-1,34*,2
N#CCCN(C(=O)COC(=O)c1ccc(CNS(=O)(=O)c2ccc(F)c(Cl)c2)cc1)c1ccc(F)cc1,1,-33*,-4%,1,7,5
O=C(Cn1ncc2ccccc21)N1CCN(c2cccc(C(F)(F)F)c2)CC1,1,-1,-1%,0,5,0
CCCN1C2CCCC1CC(NC(=O)c1ccc(Br)cc1)C2 (configuration not stated),-6,-48*,-3%,0,5,4
COc1ccc(CCN(C)C(=S)NC(=O)c2ccc(F)cc2Cl)cc1OC,-3,-56*,-4%,0,4,-5
CCCn1c(SCC(=O)c2ccc3c(c2)OCCO3)n[nH]c1=O,5,-7,4%,0,6,-13
COc1ccc(C(=O)C(CCCCC(CN(C)C)C(=O)c2ccc(OC)cc2)CN(C)C)cc1 (configuration not stated),-10,-40*,1%,3,24,-3
COC(=O)c1ccc(NC(=S)N2CCN(Cc3ccccc3)CC2)cc1,-6,-43*,-2%,0,17,-2
COc1ccc(CNC(=O)CCCSc2ccccc2)cc1,.,11,-3%,-3,4,0
C/C(CC(=O)Nc1cccc(Cl)c1Cl)=N\NC(=O)C(=O)NC1CCCCC1,-8,-6,-7%,0,1,1
N#C/C(=C\Nc1ccc2c(c1)OCCO2)c1nc(-c2ccccc2)cs1,-8,-42*,-1%,0,0,2
O=C(NCc1cccs1)C1CCC(CNS(=O)(=O)c2ccccc2)CC1 (configuration not stated),-8,-33*,-2%,0,2,0
O=C(NCCN1CCOCC1)C1CCC(CNS(=O)(=O)c2ccccc2)CC1 (configuration not stated),-7,-11,-3%,1,4,1
